The results in this text go back to PubChem BioAssay AID2417 (National Center for Advancing Translational Sciences (NCATS), 2010).

SMILES strings stand for the structures. About 4,300 (3.1%) of roughly 140,000 compounds were called active. Not shown: some 21% with an inconclusive outcome. Only a selection was taken, and actives are over-represented in it overall. Values without a mark were called inactive.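 Rule for the calls: active = readout at or below -70, meaning at least 70% loss of cells showing the perinucleolar compartment, a nuclear body marking cancer cells; inconclusive = readout between -30 and a set limit; inactive = the rest.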

The nature of this assay: High Content Assay for Compounds that inhibit the Assembly of the Perinucleolar Compartment.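 Note: plate controls were DMSO wells for no effect and camptothecin positive control wells for full effect.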 To be noted: PC3M PTB-GFP, PNC prevalence imaging, 16 h; at 10 µM; hits give low values. The text has this: High Content Assay for Compounds that inhibit the Assembly of the Perinucleolar Compartment NIH Chemical Genomics Center [NCGC] NIH Molecular Libraries Probe Centers Network [MLPCN] MLPCN Grant: MH082371-01A2 Assay Submitter (PI): Sui Huang, Northwestern University, Feinberg School of Medicine, Cell and Molecular Biology, Chicago, Illinois. The perinucleolar compartment (PNC) is a non-membrane-bound nuclear subdomain that is associated with but structurally distinct from the nucleolus. The PNC is a heritable trait, in which the number of PNCs per cell in daughter cells often mimics that of their mother cells. The PNC is heterogeneous in shape, is stable through interphase, disassembles during mitosis, and reassembles in early G1. The PNC is concentrated with newly synthesized RNA polymerase III (pol III) RNAs (MRP RNA, RNAse P H1 RNA, hY RNAs[hY1, 2, 5], Alu RNA, and SRP [7SL] RNA) and RNA binding proteins (nucleolin, PTB, CUG-BP, KSRP, Raver1, Raver2, and Rod). […] Extensive in vitro studies have shown that the PNC is unique to tumor cells and preferentially forms in tumor cells derived from solid tissues. Examination of cancer cell lines from various origins and malignant capacities has shown that PNC prevalence correlates with the malignancy of tumors and has the potential to be developed as a pan-cancer prognostic marker. […] Although the PNC is associated with a DNA locus and a handful of components have been identified, much remains to be investigated regarding the structure and function of the PNC and its mechanistic link to cancer. We have previously shown that PNC prevalence reduction is a valid strategy to identify compounds that can be used to study the structure and function of the PNC. It is necessary, however, to create a screening platform that is able to test a large number of compounds in an automated fashion. Here we report the development and robustness of an automated whole-cell phenotypic image-based screening assay that is capable of identifying such compounds.
PNC High Content Imaging Assay Procedure: 1. Cells at a density of 75-90% confluency in T175 flasks were harvested using 7 ml TrypLE Express cell dissociation reagent. After dissociation (5 minutes room temperature incubation) 10 ml of complete media was added to the TrypLE/cell suspension. The liquid was transferred to a 50 ml Conical tube and cells were pelleted at 1000 RPM for 5 min. Supernatant was removed and cells were resuspended to a final density of 150-200 cells/ul in complete media. 2. Cells were plated in 5 ul volume (750-1000 cells/well) into 1536 well Black uclear Aurora Low Base plates and allowed to recover and adhere at 37 C in a humidified 5% CO2 incubator for 4 hours. 3. After 4 hour incubation, compound libraries (23 nl of […] in columns 5-48) were transferred to the plates in duplicate using a 1536 well pintool. Camptothecin positive control (59 uM final) was added to column 2 and 1:3 dilutions of camptothecin was added to column 3. DMSO negative controls were present in columns 1 and 4. 4. After a 16 hour incubation in the 37 C incubator, cells were fixed by the addition of 4 ul of 6% EM grade paraformaldehyde (containing 0.1% triton X 100) directly to the cells. The plates were incubated at room temperature for 20 minutes. The liquid was removed using a 32 channel Kalypsys aspirator and the fixed cells were washed twice with 5 ul PBS followed by a final addition of 5 ul PBS containing 1 ug/ml Hoechst 33342. 5. Fixed plates were sealed and sotred at 4C until imaged. 6. Plates were imaged on an InCell 1000 automated microscope using a 20 x objective, a standard FITC filter set, no camera binning, and an exposure time of ~100-150 msec/well. 7. Data analysis. PNC prevalence was determined using the Multitarget analysis module from InCell Workstation software (V3.5 ) and analysis was run on a quad core workstation using the Incell Developer Toolbox (V1.7). […]
With `O=C1NC(=O)C(CCc2ccccn2)(Cc2cccc(Cl)c2Cl)C(=O)N1c1ccc(Br)cc1` (stereo not given), the activity change (PNC), negative = inhibition was -14.3%.
Then `Cc1ccc(-n2c(-c3ccc([N+](=O)[O-])cc3)nc3ccccc3c2=O)cc1`, with -17%; and `CCCCCn1c(=O)c(C(=O)NCc2ccccn2)c(O)c2ccccc21`, with -112% (active).
Consider `O=C1N=c2ccccc2=C/C1=C\c1c(O)[nH]c(=S)[nH]c1=O`, for which the activity change (PNC), negative = inhibition was -19.2%.
Next, `Cc1ccc2c(c1)C1CN(C)CCC1N2C(=O)Cn1nnc(-c2ccccc2F)n1` (stereo not given): -101% (active); `CCOC(=O)C(O)(c1ccc(N=Cc2ccccc2O)c(C)c1)C(F)(F)F` (stereo not given): -11.8%.
Then `CN1CCN(c2cc(N3CCNCC3)ccc2[N+](=O)[O-])CC1`, with 12.6%.
Turning to `CC(C)N(CC#CCC1(O)c2ccccc2-c2ccccc21)C(C)C`, the activity change (PNC), negative = inhibition was 48.8%.
Then `O=C(CCCn1c(=O)[nH]c2cc(Cl)ccc2c1=O)N1CCC2(CC1)OCCO2`, with 44%.
For the compound `CNC(=S)N/N=C1\C2CN3CCN(C2)CC1(c1ccccc1)C3`, the activity change (PNC), negative = inhibition is -18.5%.
Next, `CC(=NCc1ccc2c(c1)OCO2)c1c(O)[nH]c(=O)[nH]c1=O`: -17.3%; `Cc1ccc(-n2c(C)cc(/C=C3\C(=O)NC(=O)N(C)C3=O)c2C)cc1C`: 23.8%; `CCCCCn1c(=O)c(C(=O)Nc2c(C)n(C)n(-c3ccccc3)c2=O)c(O)c2ccccc21`: -20.3%.
Next, `CC(C(=O)Nc1ccc(Cl)cc1Cl)N1CC=C(c2ccccc2)CC1` (stereo not given): 38%; `Cc1ccc(Cn2c(C)c3cnn(CC(=O)N4CCC5(CC4)OCCO5)c(=O)c3c2C)cc1`: -100% (active); `Cc1cccc(OP(=O)(Oc2cccc(C)c2)OC(c2ccccc2)C(F)(F)F)c1` (stereo not given): -3.33%.
Then `Cc1ccnc(-n2c(C)cc(/C=C3\C(=O)NC(=S)N(C)C3=O)c2C)c1`, with -11.7%; and `CN(C)C(=O)Oc1cc(=O)n2c3c(cccc13)CCC2`, with 23.5%; and `COc1ccc(-c2nc(CS(=O)CC(=O)N3CCC4(CC3)OCCO4)c(C)o2)cc1` (stereo not given), with -14.2%.
`CC1=C(C(=O)Nc2ccccc2)SCCO1`: the activity change (PNC), negative = inhibition is -98% (active).
Next, `OC(CNC1CCCCC1)c1ccccc1` (stereo not given): 38.6%.
Then `C=CCn1c(O)c(/C=N/N2CCOCC2)c(=O)[nH]c1=S`, with 60.9%; and `O=C1NC(=O)N(c2ccc(F)cc2)C(=O)/C1=C/c1ccc2c(c1)CCCN2Cc1ccccc1`, with -20.7%; and `CN(C)CC1CCCCC1OC(=O)c1ccc(Cl)c(Cl)c1` (stereo not given), with -10.5%.
Next, `c1cc2c(cc1CCNC1CCCCCC1)OCO2`: -119% (active).
